Assay outcomes (PubChem BioAssay)
Compounds with a hit are over-represented: about 1.2% of the library has one in this group of screens.
RGS7-Gao reg: RGS7-Galphao binding modulators, primary screen, biochemical, multiplexed bead flow cytometry; Guanine nucleotide-binding protein G(o) subunit alpha (Homo sapiens), P09471; 0.35% of 220,000 active; actives lie on both sides; binding response (% of control), % at 10 µM; in the data active means binding response below about 49% or above about 150%; inconclusive means no clear call, values can overlap the other calls; inactive means in between;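 further: fluorescent Galphao held in activated GDP-AlF4 state binding bead-coupled RGS7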
Target sequence (P09471 whole entry, looked up): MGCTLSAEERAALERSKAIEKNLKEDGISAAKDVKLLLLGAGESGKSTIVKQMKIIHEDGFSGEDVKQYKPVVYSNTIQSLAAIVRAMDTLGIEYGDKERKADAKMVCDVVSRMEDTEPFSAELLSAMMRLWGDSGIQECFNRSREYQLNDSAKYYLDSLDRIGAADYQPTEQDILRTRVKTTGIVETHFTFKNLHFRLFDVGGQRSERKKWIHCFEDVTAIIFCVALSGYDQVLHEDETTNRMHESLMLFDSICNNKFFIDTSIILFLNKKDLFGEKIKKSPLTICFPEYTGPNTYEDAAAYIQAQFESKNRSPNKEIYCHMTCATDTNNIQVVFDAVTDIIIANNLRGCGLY
RGS8-Gao: RGS8-Galphao binding modulators, primary screen, biochemical, multiplexed bead flow cytometry; actives lie on both sides; response (percent of control binding), % at 10 µM; Guanine nucleotide-binding protein G(o) subunit alpha (Homo sapiens), P09471; 0.34% of 220,000 active; in the data active means response below about 60% or above about 140%; inactive means in between;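 further: Galphao activated as the GDP aluminium fluoride complex binding bead-coupled RGS8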
RGS16-Gao HTS: modulators of RGS16 binding to Galphao, primary screen, biochemical, human proteins, multiplexed bead flow cytometry; bead-based flow cytometry RGS16-Galphao binding, fluorescence; actives lie on both sides; binding response (% of control), % at 10 µM; 0.38% of 220,000 active; Regulator of G-protein signaling 16 (Homo sapiens) + Guanine nucleotide-binding protein …;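 further: Galphao activated by GDP with aluminum fluoride before binding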
Avidin fluor: green autofluorescence of compounds with avidin beads – biophysical, 488/530 nm, flow cytometry, artefact control, profiling panel. compound fluorescence 488/530 nm; active compounds read high. fluorescence (KMESF) at 10 µM. 0.38% of 220,000 active; in the data active means fluorescence above about 47
GSH bead fluor: compound fluorescence on glutathione beads, profiling panel, artefact control, biophysical, 488/530 nm, flow cytometry | GSH beads flow cytometry, compound fluorescence 488/530 nm; active compounds read high | fluorescence (KMESF) at 10 µM | 0.25% of 190,000 active; in the data active means fluorescence above about 89;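 further: glutathione beads carrying GST-tagged Bcl family fusion proteins plus one bare bead set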
RGS4-Gao reg: modulators of RGS4 binding to Galphao, primary screen, biochemical, multiplexed bead flow cytometry. Guanine nucleotide-binding protein G(o) subunit alpha (Homo sapiens), P09471. actives lie on both sides. binding response (% of control), % at 10 µM. 0.33% of 220,000 active. AID 1415, 2008; in the data active means binding response below about 49% or above about 150%; inactive means in between;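 further: fluorescent Galphao activated with aluminum fluoride binding bead-coupled RGS4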
RGS-Gao: modulators of RGS–Galpha-o binding, primary screen, biochemical, multiplexed beads, flow cytometry, RGS4/7/8/16/19; shares compounds with RGS16-Gao HTS; multiplexed bead flow cytometry; 99% of 1,600 active; RGS4–Galpha-o binding response, % at 10 µM;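 further: fluorescently labeled Galpha-o bound to GDP with aluminium fluoride binding biotinylated RGS beads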
Avidin counter: disruption of biotin probe capture by avidin, counter-screen for RGS protein interaction modulators, biochemical, flow cytometry, bead-based | 1,700 tested, under 10 active | streptavidin beads, fluorescein-biotin binding | inhibition, % at 10 µM | shares compounds with RGS16-Gao HTS;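 active means inhibition above 50%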;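 further: median green fluorescence of gated singlet beads compared with DMSO control wells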
RGS8-Gao single: RGS8-Galphao binding modulators, confirmation, biochemical, multiplexed bead flow cytometry, single concentration | binding response (% of control), % at 10 µM | AID 1836, 2009 | 3% of 1,700 active | shares compounds with RGS16-Gao HTS | bead-based flow cytometry RGS8-Galphao binding, fluorescence; actives lie on both sides; in the data active means binding response below about 72% or above about 130%; inactive means in between;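 further: Galphao activated as GDP AlF4 complex before binding bead RGS8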
RGS7-Gao single: RGS7-Galphao binding modulators, confirmation, biochemical, multiplexed bead flow cytometry, single concentration; shares compounds with RGS16-Gao HTS; AID 1837, 2009; bead-based flow cytometry RGS7-Galphao binding; actives lie on both sides; response (percent of control binding), % at 10 µM; 7.8% of 1,700 active; in the data active means response below about 75% or above about 130%; inactive means in between;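 further: fluorescent Galphao activated with GDP and aluminum fluoride binding bead-coupled RGS7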
RGS16-Gao conf: modulators of RGS16-Galphao protein binding, confirmation, biochemical, single concentration, multiplexed bead flow cytometry; shares compounds with RGS16-Gao HTS; bead-based flow cytometry; actives lie on both sides; response (% of control binding), % at 10 µM; 4% of 1,700 active; AID 1838, 2009; in the data active means response below about 74% or above about 130%; inactive means in between;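 further: Galphao activated as the GDP aluminium fluoride complex binding bead-coupled RGS16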
RGS4-Gao confirm: modulators of RGS4-Galphao protein binding, confirmation, biochemical, single concentration, multiplexed bead flow cytometry; binding response (% of control), % at 10 µM; 4% of 1,700 active; AID 1840, 2009; shares compounds with RGS16-Gao HTS; actives lie on both sides; in the data active means binding response below about 74% or above about 130%; inactive means in between
RGS19-Gao conf: regulators of RGS19-Galphao binding, confirmation, biochemical, single point, multiplexed bead flow cytometry | 5% of 1,700 active | response (percent of control binding), % at 10 µM | AID 1841, 2009 | shares compounds with RGS16-Gao HTS | bead-based flow cytometry RGS19-Galphao binding; actives lie on both sides; in the data active means response below about 50% or above about 160%; inactive means in between
Target sequence (P09471 whole entry, looked up): as above
Target sequence (P49795 whole entry, looked up): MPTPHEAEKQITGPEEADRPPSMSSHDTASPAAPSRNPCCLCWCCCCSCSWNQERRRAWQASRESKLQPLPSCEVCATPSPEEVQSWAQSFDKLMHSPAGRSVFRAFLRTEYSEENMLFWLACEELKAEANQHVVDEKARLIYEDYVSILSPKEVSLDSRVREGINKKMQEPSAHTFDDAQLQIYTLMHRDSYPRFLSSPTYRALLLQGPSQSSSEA
A number is an active result; 0 = inactive; ? = inconclusive; - = no result shown; [ ] = remark or other dose. Unless noted, how the calls were made is not given here.

SMILES	RGS7-Gao reg	RGS8-Gao	RGS16-Gao HTS	Avidin fluor	GSH bead fluor	RGS4-Gao reg	RGS-Gao	Avidin counter	RGS8-Gao single	RGS7-Gao single	RGS16-Gao conf	RGS4-Gao confirm	RGS19-Gao conf
O=C(CCC1CCCN(C(=O)c2ccc3c(c2)OCO3)C1)N1CCN(c2ccccn2)CC1 (centres undefined)	0	0	0	0	0	0	-	-	-	-	-	-	-
O=C(NC(=O)c1ccccc1O)c1ccc(C(F)(F)F)cc1	?	0	0	0	-	0	-	-	-	-	-	-	-
CCOC(=O)N1CCN(CC(=O)Nc2sc(CC)cc2C(=O)c2ccc(OC)cc2)CC1	?	0	0	0	-	0	-	-	-	-	-	-	-
Cc1ccc(CNc2cnn(C34CC5CC(CC(C5)C3)C4)c(=O)c2Cl)cc1	7.4	11.1	5.8	0	0	0.2	-	0	0	0	0	0	0
CCc1nnc(NC(=O)c2cccc(S(=O)(=O)N3CCc4ccccc43)c2)s1	22.9	18.7	3.0	0	0	28.2	-	0	0	0	0	0	0
Cc1cccc(C)c1NC(=O)CSC(=O)c1sc2ccccc2c1Cl	?	22	-2.1	0	-	-6.1	-	0	0	0	0	0	0
COc1ccnc(-n2cccc2/C=N/O)c1C#N	0	0	0	0	0	0	-	-	-	-	-	-	-
Cc1cc(C(=O)c2ccc(C(C)(C)C)cc2)c(NC(=O)CCl)s1	0	0	0	0	0	0	-	-	-	-	-	-	-
Cc1ccc(Nc2nc(N/N=C\c3ccc4c(c3)OCO4)nc(N3CCOCC3)n2)cc1	0	0	0	0	0	0	-	-	-	-	-	-	-
CC1CCN(S(=O)(=O)c2cccc(C(=O)NCc3cccs3)c2)CC1	0	0	0	0	0	0	-	-	-	-	-	-	-
CCCCNC1CCS(=O)(=O)C1 (centres undefined)	-	-	-	-	0	-	-	0	0	0	0	0	0
O=C(COC(=O)c1ccc2[nH]c3c(c2c1)CCCC3)Nc1ccccc1Cl	0	0	0	0	0	0	-	-	-	-	-	-	-
CCCCC(=O)OCC(=O)c1[nH]c(C)c(C(C)=O)c1C	0	0	0	0	0	0	-	-	-	-	-	-	-
Cn1cc(Br)c(C(=O)Nc2ncc(Br)s2)n1	12	14	8.7	0	0	15	-	0	0	0	0	0	0
CCOc1cc(-c2nnc(-c3ccco3)o2)cc(OCC)c1OCC	156[activator]	0	0	194	0	0	119	0	0	0	0	0	0
CCN1c2ccc(S(=O)(=O)N3CCOCC3)cc2N(Cc2ccc(OC)cc2)C1C (centres undefined)	49.9	58.7	0	0	0	48.4	-	0	0	0	0	0	0
C[n+]1cccc(/C=N/NC(=O)CC23CC4CC(CC(C4)C2)C3)c1	?	0	0	0	-	0	-	-	-	-	-	-	-
COc1ccc(-c2cc(C(F)(F)F)nc(-n3ccnc3)n2)cc1	0	0	0	0	0	0	-	-	-	-	-	-	-
Cc1ccc(S(=O)(=O)NC(=O)Nc2ncc3c(n2)CC(c2ccco2)CC3=O)cc1 (centres undefined)	0	0	14	0	0	0	79	0	0	0	0	0	0
N#CC1=C(N)Oc2n[nH]c(-c3cccs3)c2C1c1ccccc1C(=O)O (centres undefined)	0	0	0	0	0	0	-	-	-	-	-	-	-
CCO[C@H]1OC(C(=O)N2CCN(Cc3ccc4c(c3)OCO4)CC2)=C[C@@H](C2CC2)[C@@H]1CCCO	42	0	0	0	0	0	51	0	0	0	0	0	0
O=C(CSc1ncnc2c1oc1ccccc12)Nc1nccs1	155[activator]	0	0	0	0	0	146	0	0	0	0	0	0
CCOP(=O)(OCC)C(C)(C)NC(=O)c1cc([N+](=O)[O-])cc([N+](=O)[O-])c1	-	-	-	-	0	-	-	0	0	0	0	0	0
CCN(CC(=O)NCCC1=CCCCC1)S(=O)(=O)c1ccccc1	?	0	0	0	-	0	-	-	-	-	-	-	-
CCCc1nc(SCC(=O)Nc2nnc(SCC)s2)c2c(=O)n(C)c(=O)n(C)c2n1	44	59	0	0	0	0	54	-	-	-	-	-	-
SMILES	RGS7-Gao reg	RGS8-Gao	RGS16-Gao HTS	Avidin fluor	GSH bead fluor	RGS4-Gao reg	RGS-Gao	Avidin counter	RGS8-Gao single	RGS7-Gao single	RGS16-Gao conf	RGS4-Gao confirm	RGS19-Gao conf
COc1ccccc1NC(=O)C1=C(C)NC(=O)NC1c1cc(C)cs1 (centres undefined)	189[activator]	167[activator]	0	0	0	202[activator]	-	0	0	0	0	0	0
Cc1cccc(Nc2cnn(C34CC5CC(CC(CC(=O)O)(C5)C3)C4)c(=O)c2Cl)c1	0	0	0	0	0	0	-	-	-	-	-	-	-
Cc1csc(NC(=O)C2C3C=CC(C3)C2C(=O)O)n1 (centres undefined)	-9.1	10	-20	0	0	-23	-	0	0	0	0	0	0
CC(=O)Nc1ccc(NC(=S)Nc2ccc(F)cc2)cc1	?	0	0	0	0	0	-	-	-	-	-	-	-
CC(NC(=O)c1cncc(Br)c1)c1ccc(S(N)(=O)=O)cc1 (centres undefined)	0	0	0	0	0	0	-	-	-	-	-	-	-
Cc1ccc(NC(=O)CSc2nc3ccccc3c(=O)n2CCCN2CCCCC2)cc1Cl	0	148.8[activator]	0	0	0	0	114.8	0	0	61.5	0	71.5	0
